The full list was thinned out, with hits kept by preference.
IDE exosite inh = exo-site inhibitors of human insulin-degrading enzyme; z-score at 20 µM; purified IDE, FL-6b probe fluorescence polarization; active compounds read low; P14735; 17,000 tested, 6.3% active; AID 1259349;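 active means z-score of -3 or lower, meaning strong loss of probe binding signal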;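 further: His-tagged human IDE residues 42-1019 made in E. coli with 30 nM FL-6b probe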
Target sequence (P14735 42-1019 limits assumed): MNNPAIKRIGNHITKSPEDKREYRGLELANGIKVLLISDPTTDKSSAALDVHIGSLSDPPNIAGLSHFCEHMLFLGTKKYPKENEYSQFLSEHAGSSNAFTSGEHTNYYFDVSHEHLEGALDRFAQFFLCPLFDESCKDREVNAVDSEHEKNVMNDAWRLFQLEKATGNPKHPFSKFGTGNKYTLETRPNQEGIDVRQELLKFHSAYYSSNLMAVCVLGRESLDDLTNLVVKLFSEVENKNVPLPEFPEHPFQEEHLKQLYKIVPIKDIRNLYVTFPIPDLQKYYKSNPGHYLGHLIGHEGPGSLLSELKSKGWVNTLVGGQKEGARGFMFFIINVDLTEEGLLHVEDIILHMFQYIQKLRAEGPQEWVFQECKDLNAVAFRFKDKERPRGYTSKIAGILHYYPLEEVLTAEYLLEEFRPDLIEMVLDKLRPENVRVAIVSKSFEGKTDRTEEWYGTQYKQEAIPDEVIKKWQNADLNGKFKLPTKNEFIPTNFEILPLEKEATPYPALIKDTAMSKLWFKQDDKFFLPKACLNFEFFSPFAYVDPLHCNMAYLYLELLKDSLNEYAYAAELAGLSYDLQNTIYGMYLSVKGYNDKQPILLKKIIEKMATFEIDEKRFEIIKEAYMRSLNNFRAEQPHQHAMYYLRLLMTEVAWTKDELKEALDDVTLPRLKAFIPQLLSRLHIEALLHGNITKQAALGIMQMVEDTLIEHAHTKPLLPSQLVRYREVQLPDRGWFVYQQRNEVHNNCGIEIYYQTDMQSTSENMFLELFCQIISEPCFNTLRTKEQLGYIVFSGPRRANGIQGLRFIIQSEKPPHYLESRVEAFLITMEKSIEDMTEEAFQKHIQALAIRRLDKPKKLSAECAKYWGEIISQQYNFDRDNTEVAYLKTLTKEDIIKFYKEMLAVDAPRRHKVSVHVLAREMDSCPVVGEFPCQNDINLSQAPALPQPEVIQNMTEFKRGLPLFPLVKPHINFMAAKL
Hits are given with their value.

C[C@@H]1CN([C@@H](C)CO)C(=O)c2ccccc2-c2ccccc2CO[C@@H]1CN(C)Cc1cccc(C(=O)O)c1 was read as IDE exosite inh inactive.
For O=C(Cc1ccccn1)N1CC(=O)N2[C@H](CO)[C@@H](c3ccc(-c4ccccc4)cc3)[C@H]2C1 the results were IDE exosite inh inactive.
CS(=O)(=O)N1[C@H](C#N)[C@@H](c2ccccc2)[C@H]1CO was read as IDE exosite inh inactive.
Screening COCC#Cc1ccc([C@@H]2[C@H]3CN(C(=O)CN4CCOCC4)CC(=O)N3[C@H]2CO)cc1 returned IDE exosite inh inactive.
Screening CC(C)CC#Cc1ccc([C@H]2[C@@H](CO)N3CCCCN(C(=O)NC4CCCC4)C[C@@H]23)cc1 returned IDE exosite inh inactive.
`Cc1ccc(NC(=O)Nc2ccc3c(c2)C(=O)N(C)[C@@H]2CC[C@H](CC(=O)NCC(F)(F)F)O[C@@H]2CO3)cc1` gave IDE exosite inh inactive.
For COc1ccc(C#Cc2ccc([C@H]3[C@@H](CO)N4C(=O)CN(C(=O)c5ccccc5)C[C@@H]34)cc2)cc1 the results were IDE exosite inh inactive.
Screening O=C(Cc1ccncc1)N1CC(=O)N2[C@@H](CO)[C@H](c3ccc(Br)cc3)[C@@H]2C1 returned IDE exosite inh inactive.
For CC(C)CC#Cc1ccc([C@H]2[C@H](CO)N3C(=O)CN(C(=O)c4ccccn4)C[C@@H]23)cc1 the results were IDE exosite inh inactive.
For CC(C)NC(=O)N1CCCCN2[C@H](C1)[C@@H](c1ccc(C#Cc3ccccc3F)cc1)[C@@H]2CO the results were IDE exosite inh -5.2.
CCCNC(=O)N1CC(=O)N2[C@H](CO)[C@H](c3ccc(C#Cc4ccc(F)cc4)cc3)[C@@H]2C1 was read as IDE exosite inh inactive.
`CCS(=O)(=O)N1CC(=O)N2[C@H](CO)[C@@H](c3ccc(C#CCc4ccccc4)cc3)[C@@H]2C1` gave IDE exosite inh inactive.
`COc1ccc(C#Cc2ccc([C@@H]3[C@@H](CO)N4C(=O)CN(C(=O)C5CCOCC5)C[C@H]34)cc2)cc1` gave IDE exosite inh inactive.
COCC#Cc1ccc([C@@H]2[C@@H](CO)N3C(=O)CN(C(=O)Nc4ccc(F)cc4)C[C@@H]23)cc1 was read as IDE exosite inh inactive.
Screening C[C@H](NC(=O)C[C@@H]1C[C@H]2c3cc(NS(=O)(=O)c4ccc(F)cc4)ccc3O[C@H]2[C@@H](CO)O1)c1ccccc1 returned IDE exosite inh inactive.
For O=S(=O)(c1cccs1)N1CCCCN2[C@H](C1)[C@@H](c1ccc(Br)cc1)[C@@H]2CO the results were IDE exosite inh inactive.
CN(C)CC#Cc1ccc([C@@H]2[C@H]3CN(C(=O)Nc4cc(F)ccc4F)CCCCN3[C@H]2CO)cc1 was read as IDE exosite inh inactive.
For O=C(NC1CCCC1)[C@@H]1[C@@H](CO)[C@@H]2Cn3c(cccc3=O)[C@@H]2N1CCc1ccccc1 the results were IDE exosite inh inactive.
For CCC(=O)N1CC(=O)N2[C@H](C1)[C@H](c1ccc(C#CC3CCCCC3)cc1)[C@@H]2CO the results were IDE exosite inh inactive.
CCCNC(=O)N1CC(=O)N2[C@H](C1)[C@@H](c1ccc(-c3ccccc3)cc1)[C@@H]2CO was read as IDE exosite inh -5.6.
COc1ccc2c3c([nH]c2c1)[C@H](CO)NCC31CN(C(=O)Nc2ccc3c(c2)OCO3)C1 was read as IDE exosite inh inactive.
CS(=O)(=O)N1CC(=O)N2[C@H](CO)[C@@H](c3ccc(C#Cc4cccc(F)c4)cc3)[C@@H]2C1 was read as IDE exosite inh inactive.
O=C(c1cccnc1)N1CCCCN2[C@H](C1)[C@H](c1ccc(C#Cc3ccccn3)cc1)[C@@H]2CO was read as IDE exosite inh -5.46.
For CO[C@H]1CC[C@@H]2CCOc3ccc(C#N)cc3C(=O)N(C)[C@@H](C)C(=O)N(C)C[C@H]1O2 the results were IDE exosite inh inactive.
Screening Cn1cnc(S(=O)(=O)N2[C@@H]3CNC[C@H]2C3c2ccc(-c3ccc(F)cc3)cc2)c1 (stereo partly drawn) returned IDE exosite inh inactive.
`COc1ccc(-c2ccc([C@@H]3[C@@H](CO)N(C(=O)NC(C)C)[C@H]3C#N)cc2)cc1` gave IDE exosite inh inactive.
`COCC(=O)N1[C@H](C#N)[C@H](c2ccccc2-c2ccc(C)cc2)[C@H]1CO` gave IDE exosite inh inactive.
COc1cccc(CN2[C@@H]3CNC[C@H]2C3c2ccc(-c3ccc(C#N)cc3)cc2)c1 (stereo partly drawn) was read as IDE exosite inh inactive.
Screening COc1ccc(NC(=O)N2CC(=O)N3[C@H](CO)[C@@H](c4ccc(/C=C/c5ccccc5)cc4)[C@@H]3C2)cc1 returned IDE exosite inh inactive.
O=C(Nc1ccc(Cl)cc1)N1C[C@@H]2[C@H](c3ccccc31)[C@H](CO)N2CC1CCCCC1 was read as IDE exosite inh inactive.
For C[C@H](NC(=O)C[C@@H]1CC[C@@H]2[C@H](COC[C@@H](O)CN2Cc2ccc(C(F)(F)F)cc2)O1)c1ccccc1 the results were IDE exosite inh inactive.
For OC[C@@H]1[C@@H](c2ccc(-c3ccccc3F)cc2)[C@H]2CN(Cc3ccncc3)CCCCN12 the results were IDE exosite inh inactive.
For O=C(Cc1ccccn1)N1CC(=O)N2[C@@H](CO)[C@@H](c3ccc(-c4ccccc4)cc3)[C@@H]2C1 the results were IDE exosite inh -5.6.
Screening CS(=O)(=O)N1CC(=O)N2[C@H](CO)[C@H](c3ccc(C#Cc4cccc(F)c4)cc3)[C@@H]2C1 returned IDE exosite inh -9.
`Cc1ccc(-c2ccc([C@@H]3[C@H]4CN(C(=O)Cc5ccccn5)CC(=O)N4[C@H]3CO)cc2)cc1` gave IDE exosite inh inactive.
Screening O=C(CN1CCOCC1)N1CCCCN2[C@H](CO)[C@@H](c3ccc(-c4ccccc4)cc3)[C@H]2C1 returned IDE exosite inh inactive.
O=C(c1ccccc1F)N1CC(=O)N2[C@@H](CO)[C@H](c3ccc(C#Cc4ccccc4)cc3)[C@@H]2C1 was read as IDE exosite inh -3.5.
COc1ccc([C@H]2CC=CC[C@@H](C)Oc3ccccc3C(=O)N(C)[C@H](Cc3ccccc3)C(=O)N2)c(OC)c1 (mixture of isomers) was read as IDE exosite inh inactive.
`CCCC#Cc1ccc([C@@H]2[C@@H](CO)N3CCCCN(CC4CCOCC4)C[C@@H]23)cc1` gave IDE exosite inh inactive.
CCC(=O)Nc1ccc2c(c1)C(=O)N(C)C[C@H](OC)[C@H](C)CN(Cc1nccs1)[C@@H](C)CO2 was read as IDE exosite inh inactive.
COc1ccc(C#Cc2cnc3c(c2)C(=O)N([C@H](C)CO)C[C@H](C)[C@H](CN(C)Cc2cccc(C)c2)O3)cc1OC was read as IDE exosite inh inactive.
For COc1ccc(C#Cc2ccc([C@@H]3[C@@H](CO)N4C(=O)CN(C(=O)c5ccccc5)C[C@H]34)cc2)cc1 the results were IDE exosite inh inactive.
Screening CS(=O)(=O)N1CC(=O)N2[C@H](C1)[C@H](c1ccc(C#CCc3ccccc3)cc1)[C@@H]2CO returned IDE exosite inh -3.4.
For O=C1CN(Cc2ccccc2)C[C@H]2[C@@H](c3ccc(-c4ccccc4F)cc3)[C@@H](CO)N12 the results were IDE exosite inh inactive.
`CCCN1C[C@@H](C)[C@@H](OC)CN(C)C(=O)c2cc(NC(=O)C3CCC3)ccc2OC[C@@H]1C` gave IDE exosite inh inactive.

Bioassay records: PubChem BioAssay, Broad Institute
